The text below walks through data of PubChem BioAssay.

SMILES strings stand for the structures. Results filed as inconclusive are left out. The source made the active and inactive calls. Unless noted, cut-off not given; nearly all actives show AC50 up to about 26 µM.

Assay [1] in a line: EMT-state selective cytotoxicity in co-culture – imaging, PC-3E GFP, TEM4-18 mCherry, primary screen (AID 1345086;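 active means compounds killing one labelled cell type while sparing the other, by normalised counts and ratio limits, not self-fluorescent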;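 on all read-outs here: cells exposed to compound for 72 h before imaging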;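 on red/green cell ratio (normalised): normalised mesenchymal count divided by normalised epithelial count so high means epithelial killing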). The conditions noted are these: PC-3E GFP / TEM4-18 mCherry co-culture, imaging cell counts, at 1 µM; for red/green cell ratio (normalised): actives lie on both sides, counts scaled to control wells, 1 = unselective.
Assay [2] is described as follows: viability loss in pontine glioma line – cell-based, SU-DIPG-XVII, MIPE5.0, CellTiter-Glo, qHTS, dose response (AID 1347060).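 On AC50: cells exposed to compound for 48 hours before viability readout.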 The conditions noted are these: CellTiter-Glo ATP luminescence. A general note: Cellular ATP, detected with luciferase, serves as a proxy for viable cell number.
Assay [3] is described as follows: viability loss in pontine glioma line – cell-based, SU-DIPG-XIII, MIPE4.0, CellTiter-Glo, qHTS, dose response (AID 1347061; cut-off not given, nearly all actives have AC50 up to about 37 µM;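 further: cells exposed to compound for 48 hours before readout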). To be noted: CellTiter-Glo ATP luminescence.
Assay [4] in a line: viability loss in pontine glioma line – cell-based, JHH-DIPG-1, MIPE4.0, CellTiter-Glo, qHTS, dose response (AID 1347062; cut-off not given, nearly all actives have AC50 up to about 27 µM). The conditions noted are these: JHH-DIPG-1 viability, CellTiter-Glo ATP luminescence.
Assay [5] is described as follows: viability loss in pontine glioma line – cell-based, SU-DIPG-IV, MIPE4.0, CellTiter-Glo, qHTS, dose response (AID 1347063; cut-off not given, nearly all actives have AC50 up to about 30 µM;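 further: compound exposure lasted 48 hours before the viability readout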). To be noted: CellTiter-Glo ATP luminescence.
Assay [6] can be described thus: viability loss in pontine glioma line – cell-based, SU-DIPG-XIII, MIPE5.0, CellTiter-Glo, qHTS, dose response (AID 1347064; cut-off not given, nearly all actives have AC50 up to about 23 µM;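 further: cells exposed to compound for 48 hours before the viability read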). To be noted: CellTiter-Glo ATP luminescence.
[7] abbreviates: measured here: epithelial PC-3E GFP cell survival.
The mark [8] stands for this setting: measured here: mesenchymal TEM4-18 mCherry cell survival.

In the case of `CCC(C)n1ncn(-c2ccc(N3CCN(c4ccc(OC[C@H]5CO[C@](Cn6cncn6)(c6ccc(Cl)cc6Cl)O5)cc4)CC3)cc2)c1=O` (some centres not stated), the red/green cell ratio (normalised) in assay [1] was 0.8 (inactive). Besides, the normalised cell number amounted to 1.27 in assay [1] (setting [7]) and 1.01 in assay [1] (setting [8]). In addition, the molecule was called inactive in assay [2], in assay [3] and in assay [4].
Take `CC(=O)Oc1ccccc1C(=O)O`: the red/green cell ratio (normalised) in assay [1] was 0.84 (inactive). Moreover, the normalised cell number in assay [1] (setting [7]) was determined as 1.28; in assay [1] (setting [8]), 1.08. The result in assay [2], in assay [4] and in assay [5] was inactive.
`CC(C)COCC(CN(Cc1ccccc1)c1ccccc1)N1CCCC1` (configuration not stated): in assay [1], the red/green cell ratio (normalised) is 1.11 (inactive). Further, the normalised cell number in assay [1] (setting [7]) came to 1.06; in assay [1] (setting [8]) it was 1.18. In addition, the figures for the AC50 in assay [2] and in assay [6] were 20.9 µM (active) and 14.8 µM (active), respectively.

As a reminder, the AC50 is the concentration at which the activity in the assay is half-maximal.
